DT40 TDP1 CPT: qHTS for Inhibitors of human tyrosyl-DNA phosphodiesterase 1 (TDP1): qHTS in cells in presence of CPT. chicken DT40 Tdp1-/-;hTDP1 cells + 20 nM CPT, ATP luminescence, 48 h. Potency, µM (highest dose often 46.2 µM), actives largely listed as inhibitors. hit rate 12% among 420,000; note: nearly all actives have a fitted effect of over 55% in size
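Cell growth measured by CellTiter-Glo luminescence after a minimum 48 h, 37 C compound exposure with 20 nM CPT in Tdp1-knockout DT40 cells stably expressing hTDP1, seeded 400/well; qHTS titration format.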
HT1080 IDH1KD tx: qHTS for induction of synthetic lethality in tumor cells producing 2HG: qHTS for the HT-1080-IDH1KD cell line | hit rate 2% among 360,000 | AID 686971, 2013 | HT-1080 IDH1 knockdown viability, ATP luminescence, 48 h | Potency, µM (doses to about 46.1 µM), most hits filed as cytotoxic
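After a 2 h attachment period, IDH1KD HT-1080 cells took pin-transferred compound for 48 h at 37 °C; ATP-based luminescence after 10 min room-temperature reagent incubation reported viability.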
HepG2 viability: qHTS for Inhibitors of TGF-b: Cytotox Counterscreen. Potency, µM (highest dose often 46.1 µM), usual class: cytotoxic. AID 588856, 2011. hit rate 0.76% among 410,000. HepG2 CAGA-GFP viability, ATP luminescence, 18 h
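HepG2 CAGA-GFP cells (1000/well, DMEM with 1% FBS) received compound, then TGF-beta at 500 pg/mL final, and were incubated 18 hours at 37 degrees C. Viability was read by CellTiter-Glo luminescence. Media-only wells were set as complete cell-killing and DMSO as no toxicity.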
HT1080NT lethal: qHTS for induction of synthetic lethality in tumor cells producing 2HG: qHTS for the HT-1080-NT fibrosarcoma cell line | hit rate 1.6% among 360,000 | HT-1080-NT fibrosarcoma viability, CellTiter-Glo ATP luminescence, 48 h | AID 686970, 2013 | Potency, µM (series often up to 46.1 µM), most hits filed as cytotoxic;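 note: NT is the 2HG producing partner of a matched IDH1 knockdown line; nearly all actives have a fitted effect of over 55% in size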
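HT-1080-NT fibrosarcoma cells (2HG-overproducing), 750 cells/well in RPMI with 5% FBS, dosed after 2 h and incubated 48 h at 37C. CellTiter-Glo luminescence normalized to DMSO and no-cell wells; concentration-response curves fitted and classed.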
TGFb SMAD3 inh: qHTS for Inhibitors of TGF-b. Potency, µM (titrated, usually from 46.1 µM), most hits filed as inhibitors. HepG2 CAGA-GFP TGF-b/SMAD3 reporter, GFP fluorescence, 18 h; TGF-beta stimulated, 500 pg/mL final. hit rate 1.2% among 410,000; note: nearly all actives have a fitted effect of over 65% in size
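Smad-responsive CAGA-GFP expression was quantified in HEPG2 cells exposed to compounds and 500 pg/mL final TGF-beta for 18 h at 37 degrees C; unstimulated wells defined full inhibition.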
TDP1 cell noCPT: qHTS for Inhibitors of human tyrosyl-DNA phosphodiesterase 1 (TDP1): qHTS in cells in absence of CPT | DT40 Tdp1-/- hTDP1 cells, no CPT, ATP luminescence, 48 h | Potency, µM (highest dose often 46.2 µM), actives largely listed as inhibitors | hit rate 15% among 420,000; note: nearly all actives have a fitted effect of over 55% in size
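Growth of hTDP1-complemented DT40 Tdp1-knockout cells is measured by ATP luminescence after at least 48 hr compound exposure at 37 °C, with DMSO substituting for the 20 nM CPT used in the parallel screen.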
A number is an active result; i = inactive; ? = inconclusive; nt = no result shown; [ ] = another dose, or the depositor's remark. Hits are enriched below; roughly 17% of the tested compounds scored in any of these assays. Calls come from the whole dose curve; as a rule, active = well fitted curve in the direction sought with a large enough effect; inconclusive = small, poorly fitted or top-dose-only effect, or another doubt; inactive = no such curve, though single readings can be large; an effect the other way counts as inactive or inconclusive.

SMILES | DT40 TDP1 CPT | HT1080 IDH1KD tx | HepG2 viability | HT1080NT lethal | TGFb SMAD3 inh | TDP1 cell noCPT
O=C(N/N=C/c1ccccc1O)C1CC(=O)N(c2ccc(F)cc2)C1 (stereo unspecified) | 3.3µM | ? | i | ? | ? | 5.8µM
O=C(Cn1ncc2c3ccccc3n(Cc3ccc(F)cc3)c2c1=O)NCc1cccs1 | i | nt | i | nt | i | i
COc1ccc(C(=O)c2oc3ccc(OC)cc3c2N)cc1 | ? | i | i | i | i | 16µM
CC1(NC(=O)CCc2nc3ccccc3c(=O)[nH]2)CCS(=O)(=O)C1 (stereo unspecified) | i | i | i | ? | i | i
Cc1ccc(NC(=S)Nc2cccc3cnccc23)cc1C | ? | i | i | i | ? | ?
O=C1NC[C@H](Cc2ccccc2)N(CC2CCN(CCCCc3ccccc3)CC2)C1=O | i | i | i | i | i | i
CC(=O)CCC(=O)N1CCC(n2c(C3CCCO3)nc3cc(C(F)(F)F)ccc32)CC1 (stereo unspecified) | i[9.04 µM] | nt | nt | nt | nt | i
CC(C)(C)c1cc(NC(=O)C2(C)CCN2C(=O)C2(c3ccccc3)CC2)no1 (stereo unspecified) | ? | i | i | i | i | 20.6µM
Cc1ccc2cc(CCNC(=O)c3ccc(S(=O)(=O)N4CCOCC4)cc3)c(=O)[nH]c2c1 | ? | i | i | i | i | i
Cc1ccc(NC(=O)N2CCN(Cc3nc4ccc(C)cc4o3)CC2)c(Cl)c1 | i | nt | i | nt | i | i
CC(C)c1ccc(/C=C/C(=O)Nn2cnnc2)cc1 | i | i | nt | i | nt | i
O=C(c1ccco1)N1CCN(C(c2coc3ccc(Cl)cc3c2=O)c2nnnn2C2CCCC2)CC1 (stereo unspecified) | ? | i | i | i | i | ?
COc1ccc(CN(Cc2ccco2)C(=O)COc2ccccc2OC)cc1 | ? | nt | i | nt | i | 18µM
CC1=C(/C=N/Nc2ccc([N+](=O)[O-])cc2[N+](=O)[O-])C(C)(C)CCC1 | ? | i | i | i | i | 18.4µM
CN(CC(=O)Nc1ccc(Cl)cc1)C(=O)CNC(=O)c1ccc(Br)o1 | i | i | i | i | ? | i
O=C(NNC(=O)C1CCCC1)c1cc([N+](=O)[O-])cc([N+](=O)[O-])c1 | i | i | i | i | i | i
C=CCN1C(=O)CSC1=Nc1ccc(O)cc1 | ? | ? | i | i | i | 16µM
C=CCn1c(SCc2cc(C(C)=O)ccc2OCC)nc2ccccc2c1=O | 1.64µM | 2.31µM | i | ? | ? | 0.82µM
Cc1nn(CC(=O)NCc2ccco2)c(=O)c2cc3ccccc3n12 | i | nt | i | nt | i | i
CCOC(=O)c1c(C)oc2nc(C)nc(N3CCN(c4ccc(C)cc4C)CC3)c12 | i | nt | i | nt | i | ?
COc1cc(CN2CCC(C(=O)NCC(C)(C)CN(C)C)CC2)ccc1OCc1ccccc1 | 6.5µM | i | i | ? | i | ?
c1ccc(CN2CCN(c3nc(-c4ccccn4)nc4ccccc34)CC2)cc1 | i | i | i | i | i | i
CCC1C(=O)NCCN1Cc1ccc2c(c1)CN(Cc1ccc3c(c1)OCCO3)CCO2 (stereo unspecified) | ? | nt | nt | nt | nt | i
CCN(CC)CCOC(=O)c1ccc(N/C=C(/C#N)c2nc(-c3ccc(OC)cc3)cs2)cc1 | 4.1µM | i | i | i | ? | 4.6µM
Cc1cc2cc(CCNC(=O)c3ccc(S(=O)(=O)N4CCOCC4)cc3)c(=O)[nH]c2cc1C | 16µM | i | i | i | i | 18µM
SMILES | DT40 TDP1 CPT | HT1080 IDH1KD tx | HepG2 viability | HT1080NT lethal | TGFb SMAD3 inh | TDP1 cell noCPT
CCOC(=O)c1cc(-c2ccc(C)cc2)nc2nc(SC)[nH]c(=O)c12 | i | i | i | i | i | i
CCOC(=O)c1ccc(N2CCN(c3cc(C)ccc3C)CC2)c(N)c1 | 14.6µM | i | i | i | i | 16.4µM
O=C(NC1CCCC1)c1cccc2c1C(=O)c1ccc(Cl)cc1S2(=O)=O | i | i | i | i | i | i
O=S(=O)(c1ccccc1)N1CCN=C1SCc1c(F)cccc1Cl | 13µM | i | i | i | ? | ?
Cc1cccc(NC(=O)CSCC(=O)Nc2cc(Cl)ccc2N2CCN(C)CC2)c1 | ? | 15µM | i | 15µM | ? | ?
O=C(NCc1ccccc1)Nc1cccn(Cc2ccccc2)c1=O | i | i | i | i | ? | i
O=C(NCC(=O)N1CCN(C/C=C/c2ccccc2)CC1)c1ccc(Br)cc1 | 16µM | i | i | i | i | 8.2µM
Cn1cnnc1SCc1ccc(C(=O)N=Nc2c(O)n(Cc3ccc(Cl)cc3)c3ccccc23)cc1 | 20.6µM | i | i | i | ? | 10.3µM
O=C(CSCc1ccccc1)Nc1ccc(F)c(F)c1 | i | i | i | i | i | i
COc1cc(OC)cc(-c2cc3nc(C)c(CCC(=O)NCc4ccccc4)c(C)n3n2)c1 | ? | i | i | i | i | 18µM
COc1ccc(-c2cc(C(F)(F)F)n3nc(C(=O)N(C)Cc4ccccc4)cc3n2)cc1OC | 16µM | i | i | i | i | ?
O=C1CN(C(=O)c2ccc(S(=O)(=O)N3CCCC3)cc2)C(c2ccc(F)cc2)c2cc(Br)ccc2N1 (stereo unspecified) | ? | nt | i | nt | i | 18µM
CN1CCN(c2ccc(S(=O)(=O)N3CCCCC3)cc2NC(=O)COc2ccc(F)cc2)CC1 | ? | i | i | i | i | ?
CC1CCC(NC(=O)c2ccc(CSc3nc4ccncc4n3Cc3ccc(F)cc3)cc2)CC1 (stereo unspecified) | ? | nt | i | nt | 3.5µM | 7.3µM
CNC(=O)CCc1ccc(OC)cc1 | i | i | i | i | i | i
Cc1ccc(OCCN2C(=O)c3ccccc3C2=O)cc1 | i | i | i | i | i | i
O=C(OCc1ccc([N+](=O)[O-])cc1)C1CC(=O)N(Cc2ccccc2)C1 (stereo unspecified) | i | i | i | i | i | i
CCN1C(=O)c2ccccc2S(=O)c2ccc(C(=O)N3CCN(C(=O)c4ccco4)CC3)cc21 (stereo unspecified) | i | i | i | i | i | i
CCOC(=O)N1CCC(N2CCCC(C(=O)c3ccc4cc(OC)ccc4c3)C2)CC1 (stereo unspecified) | 23µM | ? | i | ? | ? | 15µM
Cc1ccc(CN2C(=O)C(=O)c3cc(C)ccc32)cc1 | 0.581µM | i | i | i | ? | 0.651µM

Source: PubChem BioAssay (National Center for Advancing Translational Sciences (NCATS))
